# Results taken from PubChem BioAssay (NCATS).
# Results filed as inconclusive are left out. A call without a number means that no potency is given here. A number with no mark means an inactive call. Activity calls are given as the source filed them. The call rests on the fitted dose curve; in most records, active means well fitted cell-killing curve with a large enough effect; inconclusive means small, poorly fitted or top-dose-only effect, or effect the other way; inactive means flat fitted curve, though single readings scatter.
# How the values were obtained:
# Assay in all cases: Primary qHTS to identify gynecologic anti-cancer compounds using libraries of approved drugs and bioactive compounds (AID 1345084); further: nearly all actives have a fitted effect of over 55% in size
# [1] = test system: C33A; settings: Gynecologic cancer cell panel viability, ATPlite luminescence, 48 h; series mostly up to 57.5 µM
# Outline: (§1)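 Five-point cytotoxicity, 48 h drug exposure at 37 C, 5% CO2, on cells seeded 16 h beforehand. ATP content read by ATPlite luminescence.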
# [2] = test system: CAOV3; settings: Gynecologic cancer cell panel viability, ATPlite luminescence, 48 h; series mostly up to 57.5 µM
# Outline: as §1
# [3] = test system: CASKI; settings: Gynecologic cancer cell panel viability, ATPlite luminescence, 48 h; series mostly up to 57.5 µM
# Outline: as §1
# [4] = test system: Es-2; settings: Gynecologic cancer cell panel viability, ATPlite luminescence, 48 h; series mostly up to 57.5 µM
# Outline: as §1
# [5] = test system: HeLa; settings: Gynecologic cancer cell panel viability, ATPlite luminescence, 48 h; series mostly up to 57.5 µM
# Outline: as §1
# [6] = test system: Hek293T; settings: Gynecologic cancer cell panel viability, ATPlite luminescence, 48 h, control line for the selectivity index; series mostly up to 57.5 µM
# Outline: as §1
# Potency means the concentration at half of the fitted maximal effect.
SMILES,Potency [1],Potency [2],Potency [3],Potency [4],Potency [5],Potency [6],"activity change, negative = cytotoxicity [1]","activity change, negative = cytotoxicity [2]","activity change, negative = cytotoxicity [3]","activity change, negative = cytotoxicity [4]","activity change, negative = cytotoxicity [5]","activity change, negative = cytotoxicity [6]"
CC(=O)O[C@@H]1CC(C)=C2[C@H]1[C@H](C)CC[C@H]2/C=C(\C)C(=O)O,inactive,inactive,inactive,inactive,inactive,inactive,–,–,–,–,–,–
COc1c2c(c(C)c3c1C(=O)OC3)OC1(C)CC(O)C34OC(OC)(OC3(C)C)C(O)CC4(C)C1C2 (stereo not given),inactive,inactive,inactive,inactive,inactive,inactive,–,–,–,–,–,–
C[C@H]1CC[C@@]2(OC1)O[C@H]1CC3C4CC[C@H]5C[C@@H](O)[C@H](O)C[C@]5(C)C4=CC(=O)[C@]3(C)[C@H]1[C@@H]2C (stereo not given in full),inactive,inactive,inactive,inactive,inactive,inactive,–,–,–,–,–,–
C=CC(C)(C)C12C=C(OC)C(=O)N3C(C(C)C)C(=O)NC31N(OC)c1ccccc12 (stereo not given),inactive,inactive,inactive,inactive,inactive,inactive,–,–,–,–,–,–
C/C=C/C=C/C(O)=C1\C(=O)[C@]2(C)C3C(C(=O)CC/C=C/C)=C(O)C4(C)C1[C@]1(C)O[C@@]4(O)[C@@]3(C)O[C@@]12O,inactive,inactive,inactive,inactive,inactive,inactive,–,–,–,–,–,–
CC1(C)CCC[C@]2(C)[C@H]3CC(=O)O[C@]3(C)CC[C@@H]12,inactive,inactive,inactive,inactive,inactive,inactive,–,–,–,–,–,–
O=C(CC1C(=O)Nc2ccccc21)OC[C@H]1O[C@@H](OCCc2ccc(O)cc2)[C@H](O)[C@@H](O)[C@@H]1O (stereo not given in full),inactive,inactive,inactive,inactive,inactive,inactive,–,–,–,–,–,–
CC(=O)OC[C@]12[C@H](OC(C)=O)C(=O)[C@@H]3[C@@H](OC(C)=O)[C@@]14O[C@@]3(C)COC(=O)c1cccnc1[C@@H](C)[C@H](C)C(=O)O[C@@H]([C@H](O)[C@@H]2OC(C)=O)[C@]4(C)O,inactive,inactive,inactive,inactive,inactive,inactive,–,–,–,–,–,–
Nc1ncnc2c1ncn2CCNCCCCCO,inactive,inactive,inactive,inactive,inactive,inactive,–,–,–,–,–,–
CC12CCC3c4ccc(OC5OC(C(=O)O)C(O)C(O)C5O)cc4CCC3C1CCC2O (stereo not given),inactive,inactive,inactive,inactive,inactive,inactive,–,–,–,–,–,–
C=C1CCC2C(C)(C)C(O)CCC2(C)C1CCC(C)CCO (stereo not given),inactive,inactive,inactive,inactive,inactive,inactive,–,–,–,–,–,–
CC(C)=CCC(O)/C(C)=C/CO[C@@H]1O[C@H](CO)[C@@H](O)[C@H](O)[C@H]1O (stereo not given in full),inactive,inactive,inactive,inactive,inactive,inactive,–,–,–,–,–,–
COc1cc(C(=O)O)ccc1OC1OC(CO)C(O)C(O)C1O (stereo not given),inactive,inactive,inactive,inactive,inactive,inactive,–,–,–,–,–,–
CC(=O)c1ccc(O[C@@H]2O[C@H](CO)[C@@H](O)[C@H](O)[C@H]2O)cc1,inactive,inactive,inactive,inactive,inactive,inactive,–,–,–,–,–,–
O=C(O)CC1CCC(c2ccc(-c3ccc4nc(C(=O)NCc5ccc(OC(F)(F)F)cc5)cn4c3)cc2)CC1 (stereo not given),inactive,inactive,inactive,inactive,inactive,inactive,–,–,–,–,–,–
CC(C)C(NC(=O)c1ccc2ccccc2n1)C(=O)NC(CC(=O)O)C(=O)COc1c(F)cccc1F (stereo not given),inactive,inactive,inactive,inactive,inactive,inactive,–,–,–,–,–,–
COC(=O)CCSCc1ccc(-c2onc(C)c2NC(=O)OC(C)c2ccccc2Cl)cc1 (stereo not given),inactive,inactive,inactive,inactive,inactive,inactive,–,–,–,–,–,–
COc1ccc([C@@]2(O)c3c(ccc4c3OC(C)(CCC=C(C)C)C=C4)NC(=O)[C@@H]2OC)cc1 (stereo not given in full),inactive,inactive,inactive,inactive,inactive,inactive,–,–,–,–,–,–
C[C@@H]1C(=O)O[C@H](C)[C@H]1CC(=O)[C@](C)(O)[C@H]1CC[C@@]2(O)C3=CC(=O)[C@@H]4C[C@@H](O)[C@@H](O)C[C@]4(C)C3CC[C@]12C (stereo not given in full),inactive,inactive,inactive,inactive,inactive,inactive,–,–,–,–,–,–
COc1c2c(c(C)c3c1C(=O)OC3)O[C@@]1(C)CCC3(C(C)(C)O)OC(=O)CC[C@]3(C)[C@H]1C2 (stereo not given in full),inactive,inactive,inactive,inactive,inactive,inactive,–,–,–,–,–,–

SMILES,Potency [1],Potency [2],Potency [3],Potency [4],Potency [5],Potency [6],"activity change, negative = cytotoxicity [1]","activity change, negative = cytotoxicity [2]","activity change, negative = cytotoxicity [3]","activity change, negative = cytotoxicity [4]","activity change, negative = cytotoxicity [5]","activity change, negative = cytotoxicity [6]"
CCNC(=O)Nc1ncc(-c2cc(-c3c(C)cc(OC)cc3C)nc(-c3cnccn3)n2)s1,inactive,inactive,inactive,inactive,inactive,inactive,–,–,–,–,–,–
CC(C)(O)/C=C/C1=CC(=O)[C@@](C)(O)C[C@H]1O,inactive,inactive,inactive,inactive,inactive,inactive,–,–,–,–,–,–
CC1OC(OC2CCC3(C)C(CCC4(C)C3CC=C3C5CC(C)(C)CCC5(C(=O)OC5OC(CO)C(O)C(O)C5O)CCC34C(=O)O)C2(C)C)C(O)C(O)C1O (stereo not given),inactive,inactive,inactive,inactive,inactive,inactive,–,–,–,–,–,–
C=C(C)C1CCC2(C(=O)O)CCC3(C(=O)O)C(CCC4C5(C)CCC(O)C(C)(C(=O)O)C5CCC43C)C12 (stereo not given),inactive,inactive,inactive,inactive,inactive,inactive,–,–,–,–,–,–
N#Cc1ccc(C(=O)N2CCC3(CC2)N=C(N)c2c(F)ccc(F)c2N3)cn1,inactive,inactive,inactive,inactive,inactive,inactive,–,–,–,–,–,–
CCOC(=O)CCN(C(=O)c1ccc2c(c1)nc(CNc1ccc(C(=N)N)cc1)n2C)c1ccccn1,inactive,inactive,inactive,inactive,inactive,inactive,–,–,–,–,–,–
CCOc1cc(C(=O)N2CCC(N3CCN(C)CC3)CC2)ccc1Nc1ncc2c(n1)N(C1CCCC1)c1ccccc1C(=O)N2C,inactive,31.6 µM (active),inactive,inactive,inactive,inactive,–,–,–,–,–,–
CC(C)CC(=O)O[C@@H]1OC=C(CO[C@@H]2O[C@H](CO)[C@@H](O)[C@H](O)[C@H]2O)[C@H]2[C@@H]3O[C@H]3[C@@](O)(CO)[C@@H]12,inactive,inactive,inactive,inactive,inactive,inactive,–,–,–,–,–,–
C=C[C@H]1C(O[C@@H]2O[C@H](CO)[C@@H](O)[C@H](O)[C@H]2O)OC=C2C(=O)N3CCc4c([nH]c5ccccc45)[C@H]3C[C@H]21 (stereo not given in full),inactive,inactive,inactive,inactive,inactive,inactive,–,–,–,–,–,–
CC1CC2OC3(OC2C(C)(C)O)C1C1(C)CCC24CC25CCC(O[C@@H]2OC[C@@H](O)[C@H](O)[C@H]2O)C(C)(C)C5CC=C4C1(C)C3O (stereo not given in full),inactive,inactive,inactive,inactive,inactive,inactive,–,–,–,–,–,–
O=C(/C=C\c1ccc(O)cc1)N[C@@H](Cc1ccc(O)cc1)C(=O)O,inactive,inactive,inactive,inactive,inactive,inactive,–,–,–,–,–,–
C=C(C(=O)O)C1CCC2(C)CCC(O)C(=C)C2C1 (stereo not given),inactive,inactive,inactive,inactive,inactive,inactive,–,–,–,–,–,–
CC(=O)O[C@H]1CC[C@H](C)[C@@]2(C)[C@H](OC(C)=O)c3c(C)coc3C(=O)[C@H]12,inactive,inactive,inactive,inactive,inactive,inactive,–,–,–,–,–,–
CC1CCC2(C(=O)O)CCC3(C)C(=CCC4C5(C)CCC(OC(=O)/C=C/c6ccccc6)C(C)(C)C5CCC43C)C2C1C (stereo not given),inactive,inactive,inactive,inactive,inactive,inactive,–,–,–,–,–,–
CC(C)=C/C=C\[C@H](C)[C@H]1CC[C@]2(C)C[C@@H]3C(C)=CC(=O)C3/C(CO)=C\C[C@@H]12 (stereo not given in full),inactive,inactive,inactive,inactive,inactive,inactive,–,–,–,–,–,–
CC(C)C(C(=O)N(C)C(C)C(N)=O)N(C)C(=O)C1CCCN1C(=O)/C=C/C=C/C(O)C(C)O (stereo not given),inactive,inactive,inactive,inactive,inactive,inactive,–,–,–,–,–,–
C[C@@H]1C(=O)O[C@H]2C[C@]34[C@H]5C[C@@H](C(C)(C)C)[C@]36[C@@H](OC(=O)[C@H]6O)O[C@]4(C(=O)O5)[C@]21O,inactive,inactive,inactive,inactive,inactive,inactive,–,–,–,–,–,–
CC1OC(OC2C(OC3C(O[C@H]4CC[C@@]5(C)C(CC[C@]6(C)C5C(=O)C=C5C7CC(C)(C)CC(O)[C@]7(C)CC[C@]56C)C4(C)C)OC(C(=O)O)C(O)C3O)OCC(O)C2O)C(O)C(O)C1O (stereo not given in full),–,–,–,–,–,–,-11.1% [at 11.6 µM],-11.1% [at 11.6 µM],-7.33% [at 11.6 µM],-2.72% [at 11.6 µM],6.46% [at 11.6 µM],-13.7% [at 11.6 µM]
C[C@H](O)[C@H](O)/C=C/c1cccc(O)c1CO,inactive,inactive,inactive,inactive,inactive,inactive,–,–,–,–,–,–
C[C@@H]1O[C@@H](O[C@@H]2CO[C@@H](O[C@H]3CC[C@@]4(C)C(CC[C@]5(C)C4CC=C4[C@@H]6CC(C)(C)CC[C@]6(C(=O)O[C@@H]6O[C@H](CO)[C@@H](O)[C@H](O)[C@H]6O)CC[C@]45C)[C@]3(C)CO)[C@H](O)[C@H]2O[C@@H]2O[C@H](CO)[C@@H](O)[C@H](O)[C@H]2O)[C@H](O)[C@H](O)[C@H]1O (stereo not given in full),–,–,–,–,–,–,16.4% [at 11.6 µM],15.5% [at 11.6 µM],3.56% [at 11.6 µM],19.8% [at 11.6 µM],-1.12% [at 11.6 µM],-12.7% [at 11.6 µM]
